Sampled rows, rich in hits. Any-hit rate of the full collection: about 6.1%.
HepG2 tox = kills HepG2 cells in TGF-b inhibitor counter-screen; Potency, µM (titrated, usually from 46.1 µM), for the others: at the highest dose activity change, negative = cytotoxicity, usual class: cytotoxic; HepG2 CAGA-GFP viability, ATP luminescence, 18 h; 410,000 tested, 0.76% active
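HepG2 CAGA-GFP cells (1000/well, DMEM with 1% FBS) received compound, then TGF-beta at 500 pg/mL final, and were incubated 18 hours at 37 degrees C. Viability was read by CellTiter-Glo luminescence. Media-only wells were set as complete cell-killing and DMSO as no toxicity.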
TGFb SMAD3 inh = inhibitors of TGF-b signaling. HepG2 CAGA-GFP TGF-b/SMAD3 reporter, GFP fluorescence, 18 h; TGF-beta stimulated, 500 pg/mL final. Potency, µM (series often up to 46.1 µM), inactives show at the top dose activity, negative = inhibition, usual class: inhibitors. 410,000 tested, 1.2% active. AID 588855; also: % is scaled to controls: 0 for no effect and ±100 for the full control effect; nearly all actives have a fitted effect of over 65% in size
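HEPG2 CAGA-GFP cells (1000/well, DMEM with 1% FBS) were pre-incubated 2 h at 37 degrees C, given compound by pin tool, then stimulated with TGF-beta at 500 pg/mL final for 18 h before per-cell GFP fluorescence imaging.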
Gal4-VP16 FLuc = inhibits Gal4-VP16 luciferase reporter, ROR gamma counter-screen | Drosophila S2 Gal4-VP16 UAS-luciferase, luminescence, 20 h | Potency, µM (titrated, usually from 53.6 µM), for the others: at the highest dose activity, negative = inhibition, actives largely listed as inhibitors | 310,000 tested, 3.5% active | AID 2546;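 also: Gal4-VP16 expression switched on by copper sulfate through the metallothionein promoter; % is scaled to controls: 0 for no effect and ±100 for the full control effect; nearly all actives have a fitted effect of over 50% in size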
RORg inh = blocks mouse ROR gamma transcriptional activity. Potency, µM (highest dose often 53.6 µM), without a hit: top-dose activity change, negative = inhibition, actives largely listed as inhibitors. 310,000 tested, 5.4% active. P51450. Drosophila S2 Gal4-RORgamma UAS-luciferase reporter, 20 h; also: % is scaled to controls: 0 for no effect and ±100 for the full control effect; nearly all actives have a fitted effect of over 60% in size
Target sequence (P51450 whole entry, looked up, the tested form may be a part): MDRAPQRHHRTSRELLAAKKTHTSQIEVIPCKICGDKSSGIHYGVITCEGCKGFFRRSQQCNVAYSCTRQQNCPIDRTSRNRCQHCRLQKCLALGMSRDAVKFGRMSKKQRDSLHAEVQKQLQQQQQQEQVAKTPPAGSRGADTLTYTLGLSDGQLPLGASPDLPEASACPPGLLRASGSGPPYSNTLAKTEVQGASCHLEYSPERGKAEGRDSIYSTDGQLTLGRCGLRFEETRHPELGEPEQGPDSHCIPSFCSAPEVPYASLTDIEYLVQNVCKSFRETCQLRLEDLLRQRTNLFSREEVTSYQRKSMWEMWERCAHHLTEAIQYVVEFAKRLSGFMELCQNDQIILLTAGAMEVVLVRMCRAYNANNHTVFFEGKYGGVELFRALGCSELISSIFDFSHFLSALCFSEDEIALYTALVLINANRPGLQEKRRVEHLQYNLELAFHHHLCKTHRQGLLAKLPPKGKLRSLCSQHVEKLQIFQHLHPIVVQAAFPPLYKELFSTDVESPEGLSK
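ROR gamma transcriptional activity was tracked as Gal4-UAS luciferase output in stably transfected Drosophila Schneider cells, with compound added 1 hr before 700 uM copper sulfate induction and a 20 hr ambient-temperature incubation.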
ATXN viability = reduces viability in counter-screen for ATXN expression inhibitors. S2 cells (HEK-293 line with an ATXN2-luciferase reporter) viability, CellTiter-Fluor protease fluorescence, 24 h. AID 651635. Potency, µM (doses to about 56.7 µM), actives largely listed as cytotoxic. 400,000 tested, 0.49% active; also: nearly all actives have a fitted effect of over 40% in size
ATXN2 expr inh = ATXN2 expression inhibition. 360,000 tested, 0.72% active. AID 1745845. HEK-293 ATXN2-luciferase reporter, luminescence, 24 h. Potency, µM (series often up to 57 µM), for the others: top-dose activity change, negative = inhibition, actives largely listed as inhibitors; also: % is scaled to controls: 0 for no effect and ±100 for the full control effect; nearly all actives have a fitted effect of over 55% in size
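ATXN2-luciferase reporter cells (luciferase flanked by upstream and downstream ATXN2 gene portions) were treated 24 h at 37 °C with compounds at up to 57 uM. SteadyGlo luminescence gave expression; GF-AFC fluorescence gave viability.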
Starred values were filed as active, the others as inactive; i = inactive; ? = inconclusive; . = no result shown; [ ] = another dose, or the depositor's remark. Calls follow the shape of the dose curve; as a rule, active = well fitted curve in the direction sought with a large enough effect; inconclusive = small, poorly fitted or top-dose-only effect, or another doubt; inactive = no such curve, though single readings can be large; an effect the other way counts as inactive or inconclusive. Potency is read from the fitted curve at half-maximal effect.

SMILES | HepG2 tox | TGFb SMAD3 inh | Gal4-VP16 FLuc | RORg inh | ATXN viability | ATXN2 expr inh
COc1cc(NC(=O)c2ccc3oc(=O)c(S(=O)(=O)c4ccccc4)cc3c2)cc(OC)c1 | -17% | ? | . | . | ? | -6%
O=C(NCCc1nnc2n1CCN(Cc1c(F)cccc1F)CC2)c1ccco1 | . | . | . | . | i | .
O=C(Nc1nnc(-c2ccccc2)s1)c1ccccc1F | 0% | -5% | 1% | 13µM* | i | 17%
Cc1cccc(NC(=S)N/N=C/c2cccc(O)c2)c1C | -17% | ? | 14µM* | 4.5µM* | i | -13%
COC(=O)c1ccc(NC(=S)NC(=O)c2cc(-c3ccccc3)nc3ccccc23)cc1 | -24% | 0% | 2µM* | 0.45µM* | i | -3%
CCCN(Cc1cccs1)C(=O)Nc1ccc(Br)c(C)c1 | -28% | 11µM* | . | . | . | .
CCc1ccccc1N1CC(c2nc3ccccc3n2CCC2CCCCC2)CC1=O (stereo not given) | 10µM* | ? | . | . | 28µM* | ?
COc1ccc(NC(=O)c2ccccn2)cc1 | -64% | 7% | 11µM* | 7.9µM* | i | ?
Cc1nc(NCc2cccnc2)c2c3c(sc2n1)CCCC3 | -16% | -5% | -10% | ? | i | -21%
CO[C@@H]1COC(=O)C/C=C\[C@@H](C)[C@H](OC)COC(=O)[C@H](COCc2ccccc2)NC(=O)C/C=C\[C@H]1C | . | . | -3%[10 µM] | 13%[10 µM] | . | .
Cc1ccc(NC(=O)c2cc(S(=O)(=O)NC3CCCCCC3)ccc2F)cc1F | 13µM* | ? | . | . | ? | -28%
CCOC(=O)C(C)On1c(-n2nc(C)cc2C)nc2ccccc2c1=O (stereo not given) | -4% | -26% | 6.3µM* | 2.5µM* | i | -15%
CC1=NN(C(N)=S)C(=O)C1N=Nc1cccc2ccccc12 (stereo not given) | . | . | 2.8µM* | 0.63µM* | . | .
CCN(CCO)C1CC(=O)N(c2ccccc2C)C1=O (stereo not given) | -21% | 8% | 3.5µM* | 4µM* | i | 34%
COc1ccccc1CNC(=O)CCc1c(C)nn(-c2ccc(N3CCOCC3)nn2)c1C | -2% | -16% | . | . | i | 5%
CCCCCN(CCCCC)c1ccc(/C=C/c2ccnc3ccccc23)cc1 | -9% | -4% | . | . | . | .
COc1ccc(C(=O)N/N=C(\C)c2ccccn2)cc1OC | -48% | ? | 0.56µM* | 0.35µM* | ? | ?
CCC(=O)N1CCN(c2ccnc3cc(Cl)ccc23)CC1 | -9% | -3% | 1% | -7% | ? | ?
CC1CCc2c(nc3nc[nH]n3c2=O)C1 (stereo not given) | -25% | 6% | 4% | -17% | i | -11%
CCCC(CCC)C(N)=O | . | . | . | . | i | .
CC(C)Cc1ccc(C(C)C(=O)Nc2ncccn2)cc1 (stereo not given) | -24% | 6% | 1% | ? | . | -15%
CCOC(=O)c1c(NC(=S)Nc2ccccc2)sc2c1CCCCC2 | 7% | 40% | 4µM* | 2.5µM* | i | 1%
O=C(NC(=S)Nc1ccc(S(=O)(=O)NC2CCCCC2)cc1)c1cccs1 | 1% | ? | 0.45µM* | 1.1µM* | ? | -25%
COc1cc(-c2nc(-c3cccc(Cl)c3)c(-c3ccccc3)[nH]2)cc(OC)c1OC | -24% | ? | . | . | ? | -36%
CN(C)c1cccc(-c2nnc(SCC(=O)NCc3ccco3)n2C)c1 | 11% | -1% | . | . | . | .
SMILES | HepG2 tox | TGFb SMAD3 inh | Gal4-VP16 FLuc | RORg inh | ATXN viability | ATXN2 expr inh
CO/N=C(/C(=O)N[C@@H]1C(=O)N2C(C(=O)O)=CCS[C@H]12)c1csc(N)n1 | . | . | 1% | -2% | . | .
CCOC(=O)c1nnc(-c2ccc(C)cc2)nc1Sc1ccccc1Cl | -12% | ? | -17% | 27% | ? | ?
Cc1cc(-c2csc3nc[nH]c(=S)c23)cc(C)c1C | 10% | ? | 0.56µM* | 0.32µM* | ? | ?
Cc1ccc(Cl)cc1NS(=O)(=O)c1ccc(N2CCCCS2(=O)=O)cc1 | -7% | 14% | . | . | . | .
Cc1sc2nc(CSc3ncn[nH]3)[nH]c(=O)c2c1C | -10% | -3% | 1% | 0% | i | -26%
CC1=CC(C)(C)NC(=S)N1c1cccc2cc(S(=O)(=O)O)ccc12 | 18% | 16% | -11% | 4% | i | .
Cc1occc1C(=O)N/N=C/c1ccc(Br)s1 | 21% | 6% | 10µM* | 6.3µM* | i | 37%
CCOC(=O)c1c(NC(=O)CNCC(O)CO)sc(C)c1C (stereo not given) | -5% | 8% | 8% | -2% | i | 4%
Cc1ccc(Cl)cc1N1C(=O)CC(Sc2ncccn2)C1=O (stereo not given) | -43% | -3% | ? | 20µM* | i | .
CCOC(=O)c1ccc2c(c1)N(Cc1cccc([N+](=O)[O-])c1)C(=O)c1ccccc1S2 | -2% | 1% | . | . | i | 10%
COc1ccc2c(c1)c1c(c(=O)n(CCc3ccccc3)c(=O)n1Cc1ccc(F)cc1)n2C | -9% | 12% | . | . | i | 12%
CSc1cccc(NC(=S)N(CCCN2CCCC2)Cc2cccn2Cc2ccc(Cl)cc2)c1 | -175% | ? | -2% | 13µM* | . | 14µM*
CCN1CCN(CCCNC(=O)c2cc3c(s2)-c2c(C)cccc2OC3)CC1 | -89% | ? | . | . | i | -17%

Screens from PubChem BioAssay.
